The text below walks through data of publication PMC12751014, “Non-Catalytic Inhibitors of the p38/MK2 Interface: Repurposing Approved Drugs to Target Neuroinflammation in Alzheimer’s Disease” (Journal of Medicinal Chemistry, 2025).

About 50 (3%) of roughly 1,900 compounds showed an effect of 50% or more. Shown is part of a subset that was picked to be rich in strong results.

p38/MK2 protein–protein interaction (VF-p38α / GST-MK2), sequence (Q16539 2-360 limits assumed): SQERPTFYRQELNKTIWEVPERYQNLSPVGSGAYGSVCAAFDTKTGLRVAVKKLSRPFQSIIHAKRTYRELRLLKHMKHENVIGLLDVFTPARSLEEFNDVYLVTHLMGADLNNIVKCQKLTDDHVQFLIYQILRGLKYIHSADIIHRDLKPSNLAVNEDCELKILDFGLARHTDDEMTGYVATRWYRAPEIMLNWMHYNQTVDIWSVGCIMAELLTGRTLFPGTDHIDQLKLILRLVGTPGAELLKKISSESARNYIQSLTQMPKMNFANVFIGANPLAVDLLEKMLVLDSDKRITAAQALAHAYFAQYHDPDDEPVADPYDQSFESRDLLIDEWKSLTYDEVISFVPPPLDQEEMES

In this assay the target is p38/MK2 protein–protein interaction (VF-p38α / GST-MK2) (Homo sapiens, UniProt Q16539). The assay is described as follows: primary screen, percent of control activity; higher = less effect of the substance. More on the design: species or system HEK293T cell lysate transfected with VF-p38α and GST-MK2; unclear (methods say 'quintuplet replicates'). Put shortly:
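Lysate of HEK293T cells transfected with Flag-tagged p38α and GST-MK2, complex detected by TR-FRET with anti-Flag-Tb and anti-GST-d2 antibodies. Five replicates per compound. Signal normalised to percent of DMSO control.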
For `COc1cc(-c2ncn(C=CC(=O)OC(C)C)n2)cc(C(F)(F)F)c1`, the Pct of control is on record as 91.8%.

As to `COc1cc2nccc(Oc3ccc(NC(=O)C4(C(=O)Nc5ccc(F)cc5)CC4)cc3)c2cc1OC`, the Pct of control is 70.5%.

In turn, `CCOC(=O)c1ccc(N2NC(=O)C(=Cc3ccc([N+](=O)[O-])o3)C2=O)cc1` displayed a Pct of control of 34.2%.

In the case of `CC(=CC(=O)Nc1ccccc1C(=O)O)c1ccc2ccccc2c1`, the Pct of control came out at 105%.

Consider `CN(C)CCC(c1ccc(Cl)cc1)c1ccccn1.O=C(O)C=CC(=O)O` (centres unmarked), for which the Pct of control came out at 93.2%.

`COc1cc2nc(N3CCN(C(=O)C4CCCO4)CC3)nc(N)c2cc1OC.Cl.O.O` (centres unmarked) gave a Pct of control of 23.3%.

Compound `CN1CCc2cc3c(cc2C1C1OC(=O)c2c1ccc1c2OCO1)OCO3` (single isomer, unassigned; (+)) displayed a Pct of control of 93.7%.

`Cc1ccc(Cl)cc1N(CC(=O)Nc1c(F)cccc1F)S(C)(=O)=O` showed a Pct of control of 91.8%.

Compound `COCCOc1ccc2c(c1)ncn2-c1ccc2cccc(N3CCC(N)CC3)c2n1` showed a Pct of control of 51.7%.

Take `CN(C)C1C(=O)C(C(N)=O)=C(O)C2(O)C(=O)C3=C(O)c4c(O)cccc4C(C)(O)C3C(O)C12.O.O` (centres unmarked): the Pct of control was 48.8%.

On to `O=c1cc[nH]c(=S)[nH]1`, for which the Pct of control came out at 98.2%.

With `COC1C=CC=C(C)C(=O)NC2=CC(=O)C(NCCN(C)C)=C(CC(C)CC(OC)C(O)C(C)C=C(C)C1OC(N)=O)C2=O.Cl` (centres unmarked), the Pct of control is recorded as 96.9%.

In turn, `CCOC(=O)c1ccc(N)cc1` registered a Pct of control of 97.4%.

`COC1CCN(C(=O)c2cc(Cc3n[nH]c(=O)c4ccccc34)ccc2F)CC1` had a Pct of control of 95.8%.

`CC(C)(Oc1ccc(CCNC(=O)c2ccc(Cl)cc2)cc1)C(=O)O` yielded a Pct of control of 96.7%.

Regarding `N#Cc1c(O)c2c(-c3ccc(-c4ccccc4O)cc3)csc2[nH]c1=O`, the Pct of control is listed as 94.7%.

`Clc1ccc(CCC(Cn2ccnc2)Sc2c(Cl)cccc2Cl)cc1.O=[N+]([O-])O` (centres unmarked) came in with a Pct of control of 90.3%.

In turn, `COc1ccc2cccc(CCNC(C)=O)c2c1` showed a Pct of control of 90.6%.

For the compound `NC(=O)c1cccc(-c2cccc(OC(=O)NC3CCCCC3)c2)c1`, the Pct of control worked out at 91.2%.

With `CC(=O)Nc1cccc(-n2c(=O)n(C3CC3)c(=O)c3c(Nc4ccc(I)cc4F)n(C)c(=O)c(C)c32)c1`, the Pct of control stood at 93.7%.

With `COc1c(C)cnc(Cn2cnc3c(Cl)nc(N)nc32)c1C`, the Pct of control is given as 111%.

In turn, `CCn1nc(C(=O)O)c(=O)c2cc3c(cc21)OCO3` registered a Pct of control of 86.4%.

Consider `O=C(OC1Cc2c(O)cc(O)cc2OC1c1cc(O)c(O)c(O)c1)c1cc(O)c(O)c(O)c1` (single isomer, unassigned; (-)), for which the Pct of control amounted to 32.5%.

On to `CC1OC(Oc2c(-c3cc(O)c(O)c(O)c3)oc3cc(O)cc(O)c3c2=O)C(O)C(O)C1O` (centres unmarked), for which the Pct of control came out at 74%.

`CNS(=O)(=O)Cc1ccc2[nH]cc(CCN(C)C)c2c1.O=C(O)CCC(=O)O` came in with a Pct of control of 102%.

On to `O=C(O)CC1CC(c2ccccc2)=NO1` (centres unmarked), for which the Pct of control was 86.5%.

Compound `CNCC(O)c1ccc(O)c(O)c1.O=C(O)C(O)C(O)C(=O)O` (centres unmarked) registered a Pct of control of 92.6%.

`O=C(COc1cccc2c(=O)[nH]ccc12)c1ccccc1` gave a Pct of control of 89.7%.

As to `Cl.OC(CCN1CCCCC1)(c1ccccc1)C1CC2C=CC1C2` (centres unmarked), the Pct of control was determined as 117%.

On to `Cc1ccc(C(=O)N(CCCN)C(c2nc3cc(Cl)ccc3c(=O)n2Cc2ccccc2)C(C)C)cc1` (centres unmarked), for which the Pct of control is 97.1%.

The compound `Nc1nccc(Oc2ccc(NC(=O)c3c[nH]cc(-c4ccc(F)cc4)c3=O)cc2F)c1Cl` displayed a Pct of control of 73.2%.

As to `CC(C)c1cc(C(C)C)c(CC(=O)NS(=O)(=O)Oc2c(C(C)C)cccc2C(C)C)c(C(C)C)c1`, the Pct of control is reported as 36.9%.

`COc1ccc(COc2cc3oc(=O)c4cc(C(C)O)ccc4c3cc2OC)cc1` (centres unmarked) gave a Pct of control of 78.7%.

Compound `CCOc1nc2cccc(C(=O)OC(C)OC(=O)OC3CCCCC3)c2n1Cc1ccc(-c2ccccc2-c2nn[nH]n2)cc1` (centres unmarked) registered a Pct of control of 32.4%.

Compound `Cl.NC1CC1c1ccccc1` (centres unmarked) returned a Pct of control of 91.7%.

On to `Cc1cccc(N(C)C(=S)Oc2ccc3ccccc3c2)c1`, for which the Pct of control worked out at 101%.

In the case of `O=C(NCCCNc1nc(Nc2cccc(NC(=O)N3CCCC3)c2)ncc1I)c1cccs1`, the Pct of control is 105%.

In turn, `CCC(C)n1ncn(-c2ccc(N3CCN(c4ccc(OCC5COC(Cn6cncn6)(c6ccc(Cl)cc6Cl)O5)cc4)CC3)cc2)c1=O` (centres unmarked) yielded a Pct of control of 88.6%.

`CCCCCCCCCCCC1=C(O)C(=O)C=C(O)C1=O` came in with a Pct of control of 42%.

With `CN(C)c1ccc(-c2nc3ncc(Cl)c(N4CCN(CC(=O)Nc5nccs5)CC4)c3[nH]2)cc1`, the Pct of control is reported as 97.9%.

For the compound `O=[N+]([O-])C=Cc1ccc2c(c1)OCO2`, the Pct of control was 40.3%.

In turn, `C=C(c1ccc(C(=O)O)cc1)c1cc2c(cc1C)C(C)(C)CCC2(C)C` had a Pct of control of 25.7%.

Compound `Cc1cc(Nc2ccc(NC(=O)c3ccc(Nc4ccnc5ccccc45)cc3)cc2)nc(N)n1` registered a Pct of control of 17.7%.

For the compound `Cc1cc(C(C#N)c2ccc(Cl)cc2)c(Cl)cc1NC(=O)c1cc(I)cc(I)c1[O-].[Na+]` (centres unmarked), the Pct of control is on record as 46.2%.

On to `COc1ccc2nc([S@@+]([O-])Cc3ncc(C)c(OC)c3C)[nH]c2c1`, for which the Pct of control was 89.4%.

The compound `CC(=O)Nc1nc2c(Oc3cc(-c4ccc(C(F)(F)F)cc4)ncn3)cccc2s1` returned a Pct of control of 108%.

For `O=C1NC(=O)C(=Cc2ccc3nccc(-c4ccncc4)c3c2)S1`, the Pct of control was 126%.

In the case of `c1cc(-c2cnn3cc(-c4ccc(N5CCNCC5)cc4)cnc23)c2cccnc2c1`, the Pct of control is recorded as 10.1%.

`O=C(NCC1(c2nc(-c3ccccc3)cs2)CCOCC1)c1cccc(-c2noc(C(F)(F)F)n2)c1` displayed a Pct of control of 114%.

In the case of `COc1cc2nccc(Oc3ccc(NC(=O)C4(C(=O)Nc5ccc(F)cc5)CC4)cc3)c2cc1OC.O=C(O)CC(O)C(=O)O`, the Pct of control amounted to 72.9%.

`COc1ccc(-c2nc3ccc(C4=NNC(=O)CC4C)cc3[nH]2)cc1` (centres unmarked) displayed a Pct of control of 74.1%.

For `Cl.Cl.O=C1c2c(O)ccc(O)c2C(=O)c2c(NCCNCCO)ccc(NCCNCCO)c21`, the Pct of control is on record as 92%.

The compound `CN1CCCC1c1cccnc1.O=C(O)C(O)C(O)C(=O)O.O=C(O)C(O)C(O)C(=O)O` (centres unmarked) returned a Pct of control of 91.9%.
